Our source for the AC50 and outcome values is PubChem BioAssay (EPA / NIEHS).

Results filed as inconclusive are left out. The source made the active and inactive calls. Rule for the calls: active = hit-call score of the fitted dose curve at least 0.9, where 1 is the maximum; inconclusive = response in the unintended direction; inactive = score below 0.9.

Beta-2 adrenergic receptor (Homo sapiens), sequence (P07550 whole entry, looked up): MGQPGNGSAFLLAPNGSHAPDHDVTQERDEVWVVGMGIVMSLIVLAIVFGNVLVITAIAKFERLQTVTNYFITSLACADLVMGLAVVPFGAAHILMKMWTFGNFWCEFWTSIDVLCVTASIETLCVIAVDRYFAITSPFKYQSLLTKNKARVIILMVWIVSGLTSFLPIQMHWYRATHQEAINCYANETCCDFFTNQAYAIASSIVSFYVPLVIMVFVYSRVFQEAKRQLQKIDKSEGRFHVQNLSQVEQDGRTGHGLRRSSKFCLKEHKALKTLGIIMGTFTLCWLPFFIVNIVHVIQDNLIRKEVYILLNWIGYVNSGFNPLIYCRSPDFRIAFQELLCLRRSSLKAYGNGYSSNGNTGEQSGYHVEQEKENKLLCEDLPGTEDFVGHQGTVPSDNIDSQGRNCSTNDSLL
human Adrenergic, Beta 1 Receptor (Adrb1), ADRB1 (gene 153), sequence (P08588 whole entry, looked up): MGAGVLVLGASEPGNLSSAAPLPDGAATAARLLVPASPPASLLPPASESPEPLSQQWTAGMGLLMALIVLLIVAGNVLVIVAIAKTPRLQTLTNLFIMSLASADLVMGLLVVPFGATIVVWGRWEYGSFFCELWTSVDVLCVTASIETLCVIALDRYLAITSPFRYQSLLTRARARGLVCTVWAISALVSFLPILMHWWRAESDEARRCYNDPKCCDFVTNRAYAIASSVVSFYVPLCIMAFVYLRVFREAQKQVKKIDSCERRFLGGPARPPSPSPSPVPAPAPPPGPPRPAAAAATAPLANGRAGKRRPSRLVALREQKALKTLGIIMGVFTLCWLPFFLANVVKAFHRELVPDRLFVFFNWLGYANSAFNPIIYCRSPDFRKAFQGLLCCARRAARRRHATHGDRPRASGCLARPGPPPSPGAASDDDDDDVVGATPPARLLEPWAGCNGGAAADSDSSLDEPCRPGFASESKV
human Adrenergic, Alpha 2c Receptor (Adra2C), ADRA2C (gene 152), sequence (P18825 whole entry, looked up): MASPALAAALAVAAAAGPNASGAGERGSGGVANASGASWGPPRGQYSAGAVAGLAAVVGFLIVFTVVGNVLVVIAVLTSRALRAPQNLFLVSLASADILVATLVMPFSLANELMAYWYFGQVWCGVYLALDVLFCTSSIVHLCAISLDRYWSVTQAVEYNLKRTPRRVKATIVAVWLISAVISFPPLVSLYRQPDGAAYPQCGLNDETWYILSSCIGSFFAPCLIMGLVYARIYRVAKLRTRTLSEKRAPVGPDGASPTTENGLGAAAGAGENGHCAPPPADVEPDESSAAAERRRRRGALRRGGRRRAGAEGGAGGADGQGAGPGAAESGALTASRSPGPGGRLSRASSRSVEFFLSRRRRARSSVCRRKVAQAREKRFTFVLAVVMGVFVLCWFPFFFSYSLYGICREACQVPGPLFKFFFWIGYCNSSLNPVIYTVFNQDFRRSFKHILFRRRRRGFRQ

One assay has as its target human Adrenergic, Beta 1 Receptor (Adrb1), ADRB1 (gene 153) (UniProt P08588). As to the kind of experiment: NVS_GPCR_hAdrb1: NovaScreen (NVS) G Protein-Coupled Receptor Assay for human Adrenergic, Beta 1 Receptor (Adrb1) (AID 2283258). The gist of the method: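 Cell-free radioligand displacement on receptor from human neuroepithelioma cells; 2 h after dosing, filter-based scintillation counting. Primary screen in duplicate at 25 uM, actives retested in concentration series; loss of signal vs DMSO baseline.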
The term AC50 denotes the concentration giving half of the maximal activity seen. For `CCCCCCc1ccc(O)cc1O`, the AC50 is 25 µM (active).
The same measure, in the same setting: to `COc1cccc(-c2ccc(/C=C\CN3CCCCCC3)cc2Cl)c1` belongs 22.6 µM (active); to `CCOC(=O)c1ccc(C2CCC(NC[C@H](O)COc3ccc(O)c(NS(C)(=O)=O)c3)CC2)cc1` (some centres not stated), 1.84 µM (active).

For a further assay, the target named is human Adrenergic, Alpha 2c Receptor (Adra2C), ADRA2C (gene 152) (UniProt P18825). The assay is described as follows: NVS_GPCR_hAdra2C: NovaScreen (NVS) G Protein-Coupled Receptor Assay for human Adrenergic, Alpha 2c Receptor (Adra2C) (AID 2283259). The procedure, abridged:
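Radioligand binding on Sf9-expressed receptor membranes, 1 h after chemical dosing, filter-based scintillation read-out. Loss of binding fitted positively versus DMSO; primary duplicate screen at 25 uM, actives retested in concentration series.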
Consider `CCCCCCc1ccc(O)cc1O`, for which the half-maximal activity concentration (AC50) is 6.31 µM (active).
In the case of `COc1cccc(-c2ccc(/C=C\CN3CCCCCC3)cc2Cl)c1`, the AC50 is 0.401 µM (active).
Same read-out and setting: to `CCOC(=O)c1ccc(C2CCC(NC[C@H](O)COc3ccc(O)c(NS(C)(=O)=O)c3)CC2)cc1` (some centres not stated) belongs 7.95 µM (active).
In the case of `CCc1cc(SCc2sc(-c3ccc(C(F)(F)F)cc3)nc2CN2CCN(c3ccc(OC)cc3)CC2)ccc1OCC(=O)O`, the AC50 is 2.63 µM (active).
Regarding `O=C(OC[C@H]1O[C@@H](OC(=O)c2cc(O)c(O)c(OC(=O)c3cc(O)c(O)c(O)c3)c2)[C@H](OC(=O)c2cc(O)c(O)c(OC(=O)c3cc(O)c(O)c(O)c3)c2)[C@@H](OC(=O)c2cc(O)c(O)c(OC(=O)c3cc(O)c(O)c(O)c3)c2)[C@@H]1OC(=O)c1cc(O)c(O)c(OC(=O)c2cc(O)c(O)c(O)c2)c1)c1cc(O)c(O)c(OC(=O)c2cc(O)c(O)c(O)c2)c1`, the result was inactive.
Take `O=c1[nH]c2ccc(S(=O)CCN3CCC(Cc4ccc(F)cc4)CC3)cc2o1` (configuration not stated): the AC50 is 1.96 µM (active).

The target of the next assay is Beta-2 adrenergic receptor (Homo sapiens) (UniProt P07550). As to the kind of experiment: NVS_GPCR_hAdrb2: NovaScreen (NVS) G Protein-Coupled Receptor Assay for human Adrenergic, Beta 2 Receptor (Adrb2) (AID 2283261). The gist of the method:
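Filter-based radioligand binding using receptor prepared from CHO cells, 1 h incubation, scintillation counting. Primary screen in duplicate at 25 uM, actives retested in concentration series; loss of binding relative to DMSO.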
In the case of `COc1cccc(-c2ccc(/C=C\CN3CCCCCC3)cc2Cl)c1`, the AC50 is 26.4 µM (active).
Same read-out and setting: with `CCOC(=O)c1ccc(C2CCC(NC[C@H](O)COc3ccc(O)c(NS(C)(=O)=O)c3)CC2)cc1` (some centres not stated) the figure was 0.24 µM (active).
`CCc1cc(SCc2sc(-c3ccc(C(F)(F)F)cc3)nc2CN2CCN(c3ccc(OC)cc3)CC2)ccc1OCC(=O)O`: the compound was called inactive.
